Test results from PubChem BioAssay (NCATS).
Results filed as inconclusive are left out. Where a call stands in place of a potency, no number is given. Values without a mark were called inactive. The source made the active and inactive calls. Calls come from the whole dose curve; as a rule, active = well fitted cell-killing curve with a large enough effect; inconclusive = small, poorly fitted or top-dose-only effect, or effect the other way; inactive = flat fitted curve, though single readings scatter. Where a SMILES comes first, the peptide text is derived from it. [ ]: non-standard residue; d: D form. ξ: configuration not given here. ξTyr(βOH) = NC(C(=O)O)C(O)c1ccc(O)cc1

Key:
Tov-21-G = assay: Primary qHTS to identify gynecologic anti-cancer compounds using libraries of approved drugs and bioactive compounds (AID 1345084); conditions: Gynecologic cancer cell panel viability, ATPlite luminescence, 48 h; series mostly up to 57.5 µM; note: nearly all actives have a fitted effect of over 55% in size
In short: (§1)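 Cell viability after 48 h drug treatment, ATPlite luminescence readout; five doses.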

Tov112D = assay: as above; conditions: Gynecologic cancer cell panel viability, ATPlite luminescence, 48 h; series mostly up to 57.5 µM
In short: as §1

## CC(C)C1(O)C=C2C(=O)CC3C(C)(C(=O)O)CCCC3(C)C2CC1 (centres undefined)
Tov-21-G
  Potency: inactive
Tov112D
  Potency: inactive

## C[C@]1(O)CC[C@@H]2C(C(=O)O)=CO[C@@H](O[C@@H]3O[C@H](CO)[C@@H](O)[C@H](O)[C@H]3O)[C@@H]21
Tov-21-G
  Potency: inactive
Tov112D
  Potency: inactive

## CCN1CCN(C(=O)N[C@@H](C(=O)N[C@@H]2C(=O)N3[C@@H]2SC(C)(C)[C@@H]3C(=O)O)c2ccccc2)C(=O)C1=O
Tov-21-G
  Potency: inactive
Tov112D
  Potency: inactive

## C=C1Cc2c(Cl)cc3[nH]c4c5c3c2[C@@]2(O)[C@@H]1C[C@@H]2C(C)(C)O[C@H]5C1CC[C@@]2(O)[C@@]35O[C@@H]3[C@H]3OC(C)(C)[C@H]3O[C@H]5CC[C@]2(C)[C@@]41C (some centres undefined)
Tov-21-G
  Potency: inactive
Tov112D
  Potency: inactive

## COc1cc(O)c2c(c1Cl)CC(C)OC2=O (centres undefined)
Tov-21-G
  Potency: inactive
Tov112D
  Potency: inactive

## COc1cc2c(c(O)c1OC/C=C(\C)CC/C=C(/C)CCC=C(C)C)CN(C(CCC(=O)O)C(=O)O)C2=O (centres undefined)
Tov-21-G
  Potency: inactive
Tov112D
  Potency: inactive

## CC/C=C/C=C/C1(C)OC(CC(CO)OC)=CC1=O (centres undefined)
Tov-21-G
  Potency: inactive
Tov112D
  Potency: inactive

## O=C(C[C@@H]1C(C(=O)O)=CO[C@@H](O[C@@H]2O[C@H](CO)[C@@H](O)[C@H](O)[C@H]2O)/C1=C\CO)OCCc1ccc(O)c(O)c1
Tov-21-G
  Potency: inactive
Tov112D
  Potency: inactive

## C/C=C(\C)C1C(C)=CC2CCC(OS(=O)(=O)O)C(C)C2C1/C=C/C=C/C(=O)O (centres undefined)
Tov-21-G
  Potency: inactive
Tov112D
  Potency: inactive

## O=C(Cn1c2ccccc2c2nc3n(c(=O)c21)CCS3)N1CCCC1
Tov-21-G
  Potency: inactive
Tov112D
  Potency: inactive

## C/C=C/C=C/C=C/C(=O)OC1C=C2C(O)OC(=O)[C@]2(O)[C@@]2(C)CCCC(C)(C)[C@H]12 (some centres undefined)
Tov-21-G
  Potency: inactive
Tov112D
  Potency: inactive

## CC(C)c1ccc2c(c1)C(O)CC1C(C)(CO)CCCC21C (centres undefined)
Tov-21-G
  Potency: inactive
Tov112D
  Potency: inactive

## CC1(C)CC[C@]2(C(=O)O)CC[C@]3(C)C(=CCC4[C@@]5(C)CC[C@H](O[C@H]6O[C@H](C(=O)O)[C@@H](O)[C@H](O[C@@H]7O[C@H](CO)[C@H](O)[C@H](O)[C@H]7O)[C@H]6O)C(C)(C)C5CC[C@]43C)[C@@H]2C1 (some centres undefined)
Tov-21-G
  activity change, negative = cytotoxicity: 6.29% [at 11.6 µM]
Tov112D
  activity change, negative = cytotoxicity: -0.0817% [at 11.6 µM]

## CC1(C)CC[C@]2(C(=O)OC3OC(CO)C(O)C(O)C3O)CC[C@]3(C)C(=CCC4[C@@]5(C)C[C@@H](O)[C@H](OC6OC(C(=O)O)C(O)C(O)C6O)C(C)(C)C5CC[C@]43C)[C@@H]2C1 (some centres undefined)
Tov-21-G
  activity change, negative = cytotoxicity: 3.24% [at 11.6 µM]
Tov112D
  activity change, negative = cytotoxicity: 0.489% [at 11.6 µM]

## CC(=O)OC1(C)CC(O)C2(O)C=COC(OC3OC(CO)C(O)C(O)C3O)C12 (centres undefined)
Tov-21-G
  Potency: inactive
Tov112D
  Potency: inactive

## CC(C)(O)C1CC=C(C(=O)OC[C@H]2O[C@@H](Oc3cc(C(=O)O)cc(O)c3O)[C@H](O)[C@@H](O)[C@@H]2O)CC1 (some centres undefined)
Tov-21-G
  Potency: inactive
Tov112D
  Potency: inactive

## C=CC(C)(CC/C=C(\C)C(=O)OC)OC1OC(COC(=O)CC(C)(O)CC(=O)O)C(O)C(O)C1O (centres undefined)
Tov-21-G
  Potency: inactive
Tov112D
  Potency: inactive

## C/C(CO)=C1/CCC23COC(C2)C(O)(C(=O)O)CCC13 (centres undefined)
Tov-21-G
  Potency: inactive
Tov112D
  Potency: inactive

## CC(C)C1NC(=O)CNC(=O)C2CCCN2C(=O)C(Cc2c[nH]c3ccccc23)NC(=O)CNC(=O)C(C(O)c2ccc(O)cc2)NC(=O)CNC1=O (centres undefined) (cyclo(G[ξTyr(βOH)]GWPGV); configuration not given here)
Tov-21-G
  Potency: inactive
Tov112D
  Potency: inactive

## O=C(/C=C/c1ccc(O)c(O)c1)O[C@H]1[C@H](OC2CCCCC2O)O[C@H](CO)[C@@H](O)[C@@H]1O (some centres undefined)
Tov-21-G
  Potency: inactive
Tov112D
  Potency: inactive

## CC1=C2C[C@@]3(C)C(CCC[C@@H]3C)C(O)C2(O)OC1=O (some centres undefined)
Tov-21-G
  Potency: inactive
Tov112D
  Potency: inactive

## Nc1nc2c(nc(Sc3ccc(Cl)cc3)n2[C@@H]2O[C@@H]3COP(=O)(O)O[C@H]3[C@H]2O)c(=O)[nH]1
Tov-21-G
  Potency: inactive
Tov112D
  Potency: inactive

## CC1(CO)CC(O)C2(C)CCC3(C)C(=CCC4C5(C=O)CCC(OC6OC(C(=O)O)C(O)C(O)C6OC6OC(C(=O)O)C(O)C(O)C6O)C(C)(C)C5CCC43C)C2C1 (centres undefined)
Tov-21-G
  activity change, negative = cytotoxicity: 10.3% [at 11.6 µM]
Tov112D
  activity change, negative = cytotoxicity: 20.1% [at 11.6 µM]

## C=CC(C)(O)C1CC2C3(C)CCCC(C)(C)C3C(O)C(O)C2(C)O1 (centres undefined)
Tov-21-G
  Potency: inactive
Tov112D
  Potency: inactive

## C=CC(C)(O)CCC1C(C)(O)CCC2C(C)(C)CCCC21C (centres undefined)
Tov-21-G
  Potency: inactive
Tov112D
  Potency: inactive

## OCC(O)C(c1c[nH]c2ccccc12)c1c[nH]c2ccccc12 (centres undefined)
Tov-21-G
  Potency: inactive
Tov112D
  Potency: inactive

## C/C(=C\CCC(C)(C)O)CCO[C@@H]1O[C@H](CO[C@@H]2O[C@@H](C)[C@H](O)[C@@H](O)[C@H]2O)[C@@H](O)[C@H](O)[C@H]1O
Tov-21-G
  Potency: inactive
Tov112D
  Potency: inactive
